PubChem BioAssay AID1851 (National Center for Advancing Translational Sciences (NCATS), 2009)
Screen size: about 16,000 compounds; about 5,700 (36%) were called active. Another 24% or so got no clear call; they are omitted. The list shows a part of the results. A number with no mark means an inactive call. The call rests on the fitted dose curve; in most records, active means well fitted curve in the direction sought with a large enough effect; inconclusive means small, poorly fitted or top-dose-only effect, or effect the other way; inactive means no such curve, though single readings can be large or run the other way.

biological target: Cytochrome P450 1A2 (Homo sapiens) (UniProt P05177); assay: Cytochrome panel assay with activity outcomes; conditions: recombinant CYP, pro-luciferin dealkylation, luminescence, p450-cyp1a2; series mostly up to 57.1 µM; activity, negative = inhibition: at the top concentration
Sequence (P05177 whole entry, looked up): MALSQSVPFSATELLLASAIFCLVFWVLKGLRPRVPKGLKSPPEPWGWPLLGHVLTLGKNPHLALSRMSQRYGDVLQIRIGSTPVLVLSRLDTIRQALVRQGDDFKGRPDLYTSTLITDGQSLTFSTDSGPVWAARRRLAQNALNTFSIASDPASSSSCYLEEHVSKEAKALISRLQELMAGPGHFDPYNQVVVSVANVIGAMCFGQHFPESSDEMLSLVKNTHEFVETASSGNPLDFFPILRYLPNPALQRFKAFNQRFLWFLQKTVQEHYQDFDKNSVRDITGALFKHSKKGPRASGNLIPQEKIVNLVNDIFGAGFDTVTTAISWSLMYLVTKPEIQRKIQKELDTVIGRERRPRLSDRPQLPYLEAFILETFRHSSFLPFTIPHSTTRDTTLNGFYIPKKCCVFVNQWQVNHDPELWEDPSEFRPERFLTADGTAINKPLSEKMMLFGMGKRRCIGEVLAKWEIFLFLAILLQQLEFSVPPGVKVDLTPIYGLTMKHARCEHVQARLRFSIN
Method: The P450 gene superfamily is involved in the metabolism and clearance of xenobiotics. This assay used various human CYP P450 isozymes to measure the dealkylation of various pro-luciferin substrates to luciferin. The luciferin is then measured by luminescence after the addition of a luciferase detection reagent. Pro-luciferin substrate concentration in the assay was equal to its KM for its CYP P450 isozyme. Inhibitors and some substrates limit the production of luciferin, and decrease measured luminescence.
NCGC Assay Protocol Summary:
1, Reagent, 2 uL, Isozyme and Pro-Luciferin
2, Library compounds, 23 nl, 40 uM to 0.24 nM dilution series
3, Controls, 23 nl, Isozyme specific inhibitor
4, Reagent, 2 uL, NADPH regeneration solution
5, Incubation time, 60 min, Isozyme specific temperature
6, Reagent, 4ul, Detection reagent
7, Incubation time, 20 min, Isozyme specific temperature
8, Detection, 1 sec, ViewLux luminescent read
The luciferase-based P450-GloTM Screening Systems were obtained from Promega (Madison, WI) for CYP 1A2 (V9770), CYP 2C9 (V9790), CYP2 C19 (V9880), CYP 2D6 (V9890), and CYP 3A4 Luciferin-PPXE (V9910) and were adapted for 1,536-well microplates and an automated protocol. The control compounds furafylline for 1A2 (F124), sulfaphenazole for CYP 2C9 (S0758), ketoconazole for CYP 2C19 (K1003), quinidine for 2D6 (Q3625), and ketoconazole for 3A4 (K1003) were purchased from Sigma Aldrich (St. Louis, MO). Recombinant P450 enzymes were obtained from baculovirus constructs expressed in insect cells (BD/Gentest).
Medium-binding white solid Kalypsys plates used. Mixtures kept on ice. 1A2: 10 nM 1A2, 100 uM Luc-ME, 100 mM KPO4; 2C9: 10 nM 2C9, 100 uM Luc-H, 25 mM KPO4; 2C19: 5 nM 2C19, 10 uM Luc-H EGE, 50 mM KPO4; 2D6: 5 nM 2D6, 30 uM Luc-ME EGE, 100 mM KPO4; 3A4: 10 nM, 25 uM Luc-PPXE. All amounts are reflected in their final concentration, working concentration is 2x.
NADPH regeneration solution: 1.3 mM NADP+, 3.3 mM glucose-6-phosphate, 3.3 mM MgCl2, 0.4 U/mL glucose-6-phosphate dehydrogenase for all isozymes, 200 mM KPO4 for 3A4. Mixture prepared at RT but kept on ice during automated run.
RT incubation in auxilliary plate hotel for 1A2, 2D6, and 3A4; 37C for 2C9 and 2C19.
Keywords: P450, CYP1A2, CYP2C19, CYP2C9, CYP2D6, CYP3A4, Luciferase, MLSMR, MLSCN, NIH Roadmap, qHTS, NCGC
On the % scale 0 is the no-effect control and ±100 the full control effect.

Compound | activity, negative = inhibition | AC50
CC1=C2C(=O)[C@@H]3[C@@H](CC=C4C[C@@H](O)CC[C@@]43C)[C@H]2CC[C@@]12O[C@H]1C[C@H](C)CN[C@H]1[C@@H]2C | -16.8% [at 11.4 µM] | –
CC(C)N[C@@H](C)Cc1ccc(I)cc1 | – | 10 µM (active)
C=C1CC[C@H](O)C/C1=C/C=C1\CCC[C@]2(C)[C@H]1CC[C@H]2[C@@H](C)CCCC(C)C | -3.1% [at 25.6 µM] | –
O=S(=O)(O)/C(=C\c1ccccc1)c1ccccc1 (tested in a mixture with another compound) | -29% [at 2.29 µM] | –
CCOC(=O)[C@@H]1[C@@H]2c3ccccc3-c3ccccc3[C@H]2C[C@H]1O | – | 0.631 µM (active)
C[C@@]12CCC(=O)C=C1C=C[C@H]1[C@H]3CC[C@](O)(CCC(=O)O)[C@]3(C)CC[C@@H]12 | -8.24% [at 25.6 µM] | –
Cc1ccc(-c2nc3ccccc3c(=O)n2-c2ncccc2C)cc1 | -12.2% | –
COCCNC(=S)N1C2CCC1CC(NC(=O)NC13CC4CC(CC(C4)C1)C3)C2 (stereo not given) | 18.7% | –
C[N+]1(C)CCN(c2ccccc2)CC1 | 9.07% | –
CNC(=O)OCC[N+](C)(C)C | 10.7% | –
Cc1cc(NC(=O)CCC(=O)N2CCC3(CC2)OCCO3)no1 | -14.7% | –
CCN1C[C@]2(C)CC[C@H](O)[C@@]34[C@@H]5CC6[C@@H](OC)C[C@@](O)([C@@H]5[C@@H]6O)[C@H](C[C@@H]23)[C@H]14 | -7.34% [at 25.6 µM] | –
CN1CC[C@@]2(CCCN(C(=O)c3ccncc3)C2)C1 | 2.09% | –
CC(=O)[C@]1(O)CC[C@@H]2[C@H]3C[C@@H](C)C4=CC(=O)CC[C@@]4(C)[C@H]3[C@@H](O)C[C@]21C | -1.99% [at 2.29 µM] | –
NCCCN1CCN(c2ccccc2)CC1 | -15.9% [at 11.4 µM] | –
CC(NCc1ccc(Cl)cc1)C(O)c1ccccc1 (stereo not given) | – | 14.1 µM (active)
CCCCCCCCCCCCCC(=O)O[C@H]1[C@@H](C)[C@@]2(O)[C@@H](C=C(CO)C[C@]3(O)C(=O)C(C)=C[C@@H]23)C2C(C)(C)[C@]21OC(C)=O (stereo not given in full) | -12.3% | –
C[N+]1(C)[C@@H]2CC[C@H]1CC(OC(=O)c1c[nH]c3ccccc13)C2 (stereo not given in full) | -2.58% | –
C[C@@H]1O[C@@H](O[C@H]2C[C@@H](O)[C@]3(CO)[C@@H]4[C@@H](O)C[C@]5(C)[C@H]([C@@H]6COC(=O)C6)CC[C@@]5(O)[C@H]4CC[C@@]3(O)C2)[C@H](O)[C@H](O)[C@@H]1O | -2.23% | –
C[C@H](Br)C(=O)c1ccc2cc(Br)c3ccccc3c2c1 | – | 0.158 µM (active)
Oc1ccc([C@H](O)[C@@H]2CCCCN2)cc1O | -3.47% [at 11.4 µM] | –
COC(=O)[C@@H]1[C@@H](O)[C@@]2(O)c3c(OC)cc(OC)cc3O[C@@]2(c2ccc(OC)cc2)[C@H]1c1ccccc1 | -2.88% [at 11.4 µM] | –
O=C(C[C@H](c1ccccc1)c1c(O)c2ccccc2oc1=O)c1ccccc1 | -12.6% [at 2.29 µM] | –

Compound | activity, negative = inhibition | AC50
O=C(O)Cc1cnc[nH]1 | 5.78% | –
O=C1C=CC(=O)c2c1ccc1c2ccc2ccccc21 | – | 0.794 µM (active)
O=C(Nc1cccc(F)c1)N1CCC2(CC1)CCN(C(=O)Oc1ccccc1)CC2 | -13.8% | –
C=C(CC1(C(C)NP(=O)(c2ccccc2)c2ccccc2)CC1)c1ccccc1 (stereo not given) | – | 15.8 µM (active)
CC(=O)O[C@H]1CC[C@@]2(C)C(=CC[C@@H]3[C@H]2CC[C@]2(C)C(=O)CC[C@H]32)C1 | -16.8% [at 25.6 µM] | –
c1ccc(N2CCCC3(CCNCC3)C2)cc1 | -16.7% | –
C=CCn1c(O)c(C(C)=NCCCN2CCOCC2)c(=O)[nH]c1=O | -14.8% | –
CCC[C@@H]1CC2=CC(=O)CC[C@]2(C)[C@@H]2CC[C@@]3(C)[C@H](CC[C@]3(O)CCC(=O)O)[C@H]12 | -1.14% | –
O=C(Nc1cccc2ccccc12)c1nn(C23CC4CC(CC(C4)C2)C3)cc1Br | -12.6% | –
CCCCn1c(N)c(C(=O)NCc2cccs2)c2nc3ccccc3nc21 | – | 2.82 µM (active)
CCN1C[C@]2(C)CC[C@H](OC)[C@@]34[C@@H]2[C@H](OC(C)=O)[C@]2(OCO[C@@]25C[C@@H](OC)[C@@H]2C[C@@]3(O)[C@H]5[C@@H]2OC)[C@H]14 | -3.74% [at 25.6 µM] | –
CC(C)(C)NC[C@H](O)c1cc(Cl)c(N)c(Cl)c1 | -1.17% [at 25.6 µM] | –
O=C(O)c1cc(N=Nc2ccc([As](=O)(O)O)cc2)ccc1O | -9.91% [at 11.4 µM] | –
NCCc1c[nH]c2ccc(OC(=O)C(=O)O)cc12 | – | 2.51 µM (active)
COc1cc(C=C(C#N)C#N)cc(O)c1O | – | 12.6 µM (active)
CN1CCc2cccc(Cl)c2CC1 | -19.4% | –
COc1ccc(NC(=O)N2CCCC3(CCN(C(=O)Oc4ccccc4)CC3)C2)cc1 | – | 12.6 µM (active)
CC[C@@H](CO)NC(=O)[C@H]1C=C2c3cccc4c3c(cn4C)C[C@H]2N(C)C1 | – | 15.8 µM (active)
CN1CCN(c2ncc3ncc(=O)n(C)c3n2)CC1 | – | 12.6 µM (active)
CCCN1CC[C@@H]2c3cc(O)ccc3CC[C@H]21 | -9.66% | –
CCCC(CCC)C(=O)O | -4.79% | –
O=C(O)[C@@H]1[C@H](C(=O)O)[C@]2(Cl)C(Cl)=C(Cl)[C@@]1(Cl)C2(Cl)Cl | -14.5% [at 11.4 µM] | –
